TGFb inhibitor – inhibitors of TGF-b signaling; HepG2 CAGA-GFP TGF-b/SMAD3 reporter, GFP fluorescence, 18 h; TGF-beta stimulated, 500 pg/mL final; Potency, µM (highest dose often 46.1 µM), for inactives: at the top dose activity, negative = inhibition, most hits filed as inhibitors; AID 588855; 1.2% of 410,000 active; note: % is set by controls: 0 for no effect and ±100 for the full control effect; nearly all actives have a fitted effect of over 65% in size
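Using HEPG2 CAGA-GFP reporter cells at 1000 cells/well, we pinned test compounds, stimulated with recombinant TGF-beta (500 pg/mL final) and measured total well GFP after 18 h.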
RORg inh – ROR gamma (mouse) transcription inhibition; P51450; Drosophila S2 Gal4-RORgamma UAS-luciferase reporter, 20 h; Potency, µM (doses to about 53.6 µM), for the others: at the highest dose activity change, negative = inhibition, most hits filed as inhibitors; 5.4% of 310,000 active; AID 2551; note: % is set by controls: 0 for no effect and ±100 for the full control effect; nearly all actives have a fitted effect of over 60% in size
Target sequence (P51450 whole entry, looked up, the tested form may be a part): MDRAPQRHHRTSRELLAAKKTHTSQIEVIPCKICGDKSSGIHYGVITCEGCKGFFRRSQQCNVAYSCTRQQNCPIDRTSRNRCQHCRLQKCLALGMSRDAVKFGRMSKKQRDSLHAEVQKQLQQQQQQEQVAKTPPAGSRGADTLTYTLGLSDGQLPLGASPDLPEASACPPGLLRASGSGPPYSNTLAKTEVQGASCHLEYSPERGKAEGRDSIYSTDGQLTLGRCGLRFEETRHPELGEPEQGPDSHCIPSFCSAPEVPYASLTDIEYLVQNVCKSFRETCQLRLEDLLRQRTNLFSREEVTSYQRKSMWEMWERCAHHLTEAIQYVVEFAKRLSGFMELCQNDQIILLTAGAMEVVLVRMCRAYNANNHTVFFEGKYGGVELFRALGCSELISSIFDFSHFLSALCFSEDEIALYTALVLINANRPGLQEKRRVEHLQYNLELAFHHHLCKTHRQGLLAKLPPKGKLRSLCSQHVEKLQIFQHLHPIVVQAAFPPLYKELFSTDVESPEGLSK
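Compounds are pin-transferred onto Drosophila Schneider cells expressing a copper-inducible Gal4–ROR gamma transactivation domain fusion. After 1 hr, copper sulfate is added to 700 uM final; luciferase is read 20 hr later.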
S2 tox – reduces viability in counter-screen for ATXN expression inhibitors; S2 cells (HEK-293 line with an ATXN2-luciferase reporter) viability, CellTiter-Fluor protease fluorescence, 24 h; Potency, µM (doses to about 56.7 µM), most hits filed as cytotoxic; 0.49% of 400,000 active; note: nearly all actives have a fitted effect of over 40% in size
Gal4-VP16 FLuc – counter-screen for ROR gamma inhibitors: Gal4-VP16 reporter; 3.5% of 310,000 active; AID 2546; Drosophila S2 Gal4-VP16 UAS-luciferase, luminescence, 20 h; Potency, µM (top dose mostly 53.6 µM), for inactives: top-dose activity, negative = inhibition, usual class: inhibitors;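 note: Gal4-VP16 expression switched on by copper sulfate through the metallothionein promoter; % is set by controls: 0 for no effect and ±100 for the full control effect; nearly all actives have a fitted effect of over 50% in size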
ATXN2 expr inh – reduces ATXN2 reporter expression in HEK-293 cells | HEK-293 ATXN2-luciferase reporter, luminescence, 24 h | Potency, µM (doses to about 57 µM), inactives show top-dose activity change, negative = inhibition, most hits filed as inhibitors | 0.72% of 360,000 active | AID 1745845; note: % is set by controls: 0 for no effect and ±100 for the full control effect; nearly all actives have a fitted effect of over 55% in size
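qHTS (up to 57 uM final) was run with 24 h compound exposure of reporter cells at 37 °C. Each well was multiplexed: SteadyGlo luminescence measured ATXN2-luciferase expression after a fluorogenic Gly-Phe-AFC viability readout (25 uM final).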
HepG2 tox – kills HepG2 cells in TGF-b inhibitor counter-screen; 0.76% of 410,000 active; Potency, µM (series often up to 46.1 µM), inactives show at the highest dose activity change, negative = cytotoxicity, actives largely listed as cytotoxic; HepG2 CAGA-GFP viability, ATP luminescence, 18 h
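HepG2 CAGA-GFP cells (1000/well, DMEM with 1% FBS) received compound, then TGF-beta at 500 pg/mL final, and were incubated 18 hours at 37 degrees C. Viability was read by CellTiter-Glo luminescence. Media-only wells were set as complete cell-killing and DMSO as no toxicity.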
* marks the source's active call; other numbers are inactive results; i = inactive; ? = inconclusive; / = no result given; [ ] = dose if it differs, or a comment. Shown are actives, neighbours in structure and some others; about 6.1% of the full set was active somewhere. Calls come from the whole dose curve; as a rule, active = well fitted curve in the direction sought with a large enough effect; inconclusive = small, poorly fitted or top-dose-only effect, or another doubt; inactive = no such curve, though single readings can be large; an effect the other way counts as inactive or inconclusive. Potency is the fitted concentration of half-maximal effect.

SMILES	TGFb inhibitor	RORg inh	S2 tox	Gal4-VP16 FLuc	ATXN2 expr inh	HepG2 tox
Cc1cc(N)c2cc(NC(=O)/C=C/c3ccccc3Cl)ccc2n1	7.1µM*	-12%	8.9µM*	-15%	/	7.1µM*
CC(C)CC(=O)NC(c1cccs1)c1ccc2cccnc2c1O (configuration not stated)	?	1%	i	-13%	?	9%
CCOC(=O)c1cc(S(=O)(=O)Nc2ccccc2)[nH]n1	49%	/	i	/	2%	7%
CCOC(=O)c1c(-c2cccc([N+](=O)[O-])c2)csc1NC(=O)C1CCCCC1	9%	?	i	10µM*	-7%	-36%
S=c1[nH]nc(-c2cccnc2)n1C1CCCCC1	-24%	?	i	?	6%	-4%
O=C(N/N=C/c1ccc(Br)cc1)c1ccc(NC(=O)c2ccccc2)cc1	18%	/	i	/	/	15%
CCOC(=O)C1=C(C)N(CC)C(=S)NC1c1ccc(Cl)cc1 (configuration not stated)	1%	7.1µM*	i	6.3µM*	5%	-4%
COc1cc(-c2ccc(C(F)(F)F)cn2)cc2c1OCCN(S(=O)(=O)C[C@]13CC[C@H](CC1=O)C3(C)C)C2	/	/	i	/	/	/
CCOC(=O)c1cnn(-c2ccccn2)c1N	6%	32%	i	-2%	45%	11%
CCCC(=O)N1c2ccccc2-c2nnc(SC)nc2OC1c1sccc1C (configuration not stated)	-1%	/	i	/	3%	2%
COCCNC(=S)N/N=C(\C)c1ccc(Cl)c(Cl)c1	8.9µM*	2.8µM*	i	4.5µM*	15%	-58%
COc1ccc(CN(C)C(=S)Nc2ccc(Cl)cc2)cc1	?	10µM*	/	?	14%	-19%
OC(Br)C(O)C(O)N1CCCc2ccccc21 (configuration not stated)	-22%	/	/	/	/	-10%
S=C(Nc1ccc(Br)cc1)NC1CCCC1	?	6.3µM*	i	10µM*	6%	-23%
Cc1ccc2c(c1)c(N=NC(N)=S)c(O)n2Cc1ccccc1	5%	1.6µM*	?	2.5µM*	-26%	-20%
CCCNc1nc2c(c(=O)n(C)c(=O)n2C)n1Cc1cccc(C)c1	?	-32%	i	5µM*	-9%	-8%
Cc1ccc(NC(=O)C(c2ccccc2)c2ccccc2)c(O)c1	16µM*	44%	i	-12%	-6%	-25%
S=C(NCCc1ccccc1)NC1CCC(NC(=S)NCCc2ccccc2)CC1 (configuration not stated)	1%	-3%	i	0%	3%[11.3 µM]	-7%
N#CCCN(Cc1cccnc1)C(=S)NC(=O)c1ccc(S(=O)(=O)N2CCCC2)cc1	?	2.5µM*	i	?	-12%	-5%
Cn1c(=S)c2[nH]c(SCC3CCCO3)nc2n(C)c1=O (configuration not stated)	?	/	i	/	-25%	11µM*
C/C(Cl)=C\Cn1c(O)c(N=O)c2ccccc21	?	32%	i	?	-21%	-14%
CC1CCCCC1NC(=S)Nc1ccc(SC(F)F)cc1 (configuration not stated)	?	6.3µM*	?	11µM*	?	-38%
Cn1c(=O)c(-c2cccs2)nc2cncnc21	/	-3%	/	0%	/	/
COc1ccc(-c2csc(-n3ncc(-c4ccccn4)c3N)n2)cc1	1%	-20%	i	13%	-16%	1%
Cc1ccc(C(=O)O)cc1N1C(=O)c2cccc3c([N+](=O)[O-])ccc(c23)C1=O	?	7.9µM*	/	6.3µM*	?	-12%
SMILES	TGFb inhibitor	RORg inh	S2 tox	Gal4-VP16 FLuc	ATXN2 expr inh	HepG2 tox
CN(C)c1ncc2nc(-c3ccccc3)c(=O)n(C[C@H]3CCCO3)c2n1	/	-17%	/	-5%	/	/
Cc1nc(C(=O)NNC(=O)c2ccc(Cl)cc2)c(C(F)(F)F)o1	-13%	11µM*	?	?	?	-31%
CCOc1ccccc1NC(=O)CSC1=Nc2ccccc2C2=NC(CC(=O)NC3CCCCC3)C(=O)N12 (configuration not stated)	-27%	/	?	/	2%	0%
N#CC(C#N)=Cc1cn(-c2ncc(C(F)(F)F)cc2Cl)c2ccccc12	3%	11µM*	i	?	-17%	-8%
CC(C)Cc1ccc(S(=O)(=O)N2CCC(c3ccncc3)CC2)cc1	?	/	?	/	16µM*	-65%
CCCc1cc(C(=O)O)c2ccccc2n1	17%	6%	i	-4%	6%	-1%
Cc1c(N)cccc1C(F)(F)F	/	/	i	/	22%	/
Nc1ccc(/C=C/c2cc(Cl)nc3ccccc23)cc1	-6%	/	/	/	/	-26%
COc1ccc(OC)c(-c2cc(Cl)c3c(c2)CC(CNC(=O)/C=C/c2ccccn2)O3)c1 (configuration not stated)	/	/	i	/	/	/
CCOC(=O)/C(C#N)=N/Nc1c(C)n(C)n(-c2ccccc2)c1=O	0%	-34%	i	11%	9%	-3%
C/C(=N\NC(=O)Cc1ccccc1)c1ccc(Cl)s1	-3%	2%	i	2%	6%	3%
C#CCOCCOCCOCCNc1nc(N2CCN(C(=O)CCCCCCCCCCNC(=O)Cn3cc(C[C@@H](C)O)nn3)CC2)nc(N2CCN(C(=O)CCCCCCCCCCNC(=O)[C@H](CCCCN)n3cc(C[C@@H](C)CC)nn3)CC2)n1	?	/	20µM*	/	25µM*	13µM*
C=CCN(CC=C)Cc1c(C)[nH]c2c(C)c(C)ccc2c1=O	-9%	?	i	13µM*	-23%	1%
CCC(C)NC(=O)CSc1nc2ccccc2c(=O)n1Cc1ccc(OC)cc1 (configuration not stated)	-3%	8%	i	10µM*	-7%	1%
N#CCCn1cc(/C=N/O)c(-c2ccccc2)n1	9%	-15%	i	-9%	-10%	-9%
CNC(=O)c1[nH]cnc1C(=O)Nc1ccccc1C	-2%	11µM*	i	7.9µM*	5%	12%
